Source: PubChem BioAssay
The source made the active and inactive calls.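 Rule for the calls: active = GFP response above 150% of the DMSO level; inconclusive = fewer than 70 events counted for a yeast strain; inactive = the rest.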

Experiment: yeast AGP1-GFP fluorescence change, single-dose – cell-based, flow cytometry, S. cerevisiae, cherry picks, confirmation (AID 2273);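 note: median GFP channel fluorescence over the whole cell population gate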
Details: S. cerevisiae AGP1-GFP strain, 3 h, at 10 µM

GFP response, % of DMSO, inactive:
CSc1nc2ccc(S(=O)(=O)N3CCCC3)cc2s1 94.1%
O=C1c2cccc3c([N+](=O)[O-])ccc(c23)C(=O)N1CCc1ccccn1 120%
COc1ccc(N=Cc2nc(-c3ccccc3)oc2OC(=O)c2ccccc2)cc1 98.1%
CS(=O)(=O)Nc1ccc(C2=NN(S(C)(=O)=O)C(c3ccccc3)C2)cc1 (stereo not given) 115%
Nc1cccc(C(=O)Nc2ccccc2Cl)c1 93.5%
CCN(CC)c1ccc(/C=C/c2cccc[n+]2C)c(OC)c1 104%
O=C(N/N=C/c1cccc(Oc2ccccc2)c1)c1ccncc1 103%
N/C(Cc1ccc(Cl)cc1Cl)=N\OC(=O)c1ccccc1 105%
CCC(=O)N/C(N)=N/c1nc2ccccc2o1 96.2%
Cc1cccc2nc(-c3cccnc3)c(NCCC(C)C)n12 98.5%
CCOc1ccc(C(Nc2cccnc2)c2cc(Cl)c3cccnc3c2O)cc1 (stereo not given) 93.9%
Nc1cccnc1S(=O)(=O)c1ccccc1 98.5%
O=C1ON=C(c2ccccc2)/C1=C/c1ccco1 89.2%
COc1cc(NC(=O)c2c(OC)cccc2OC)ccc1NC(=O)c1cc2ccccc2o1 95.4%
Cc1cc(NC(=O)c2cc3ccccc3o2)ccc1NC(=O)c1ccccc1 95.4%
Clc1cccc(Cn2ncc3ccccc32)c1 94.1%
Cc1ccccc1NC(=O)CC1SC(=O)N(c2ccccc2)C1=O (stereo not given) 104%
CCOC(=O)c1sc(NC(=O)CN2C(=O)c3cccc4cccc(c34)C2=O)nc1C 98.3%
COc1ccc(C(=O)Nc2cccc(C)c2)cc1 101%
COc1ccc(C2CC(c3cccs3)=NN2S(=O)(=O)c2ccc(C)cc2)cc1 (stereo not given) 106%
O=C1c2ccsc2SCCN1Cc1ccccc1 101%
CCCOc1ccc(C(=O)NNC(=S)NC(=O)c2ccco2)cc1 131%
CCc1c2ccccc2nn1-c1ccccc1C(=O)C(C)=O 100%
Cc1c(Br)cc(C(=O)O)c(C)c1C 97.1%
CSC1=NS(=O)(=O)c2c(C)nn(C)c2S1 104%
O=S(=O)(c1ccc(Cl)cc1)c1ccccn1 98.2%
COc1cccc(C(=O)/C=C/c2ccc(SC)cc2)c1 101%
Cc1ccc(N2C(=O)CC(Sc3ncn[nH]3)C2=O)cc1C (stereo not given) 100%
O=C(NCc1ccccn1)c1cc(-c2ccc(Cl)cc2)oc1C(F)(F)F 99.4%
O=C(CSc1cccc[n+]1[O-])c1cc2ccccc2o1 97.2%
S=c1[nH]nc(NCCCN2CCOCC2)s1 106%
Cc1cccc(N=c2c([N+](=O)[O-])nn(-c3ccc(Cl)cc3)n2O)c1 90.4%
COc1ccc(CCN2C(=O)c3cccc4cccc(c34)C2=O)cc1OC 105%
COc1ccc(C(=O)NC(=S)Nc2ccc(CN3CCOCC3)cc2)cc1 101%
CCOc1ccccc1N1CCN(C(=O)c2ccccc2)CC1 101%
CCOC(=O)C(=Cc1ccc(F)cc1)C(=O)OCC 96.7%
O=C(O)c1ccn2c(C(=O)c3ccccc3)c(-c3ccccc3)cc2c1 88.2%
CCc1nnc(N2C(=O)c3cccc4cccc(c34)C2=O)s1 98.8%
CC1CCCN(CCCNC(=O)C2CCN(S(=O)(=O)N3CCC4(CC3)OCCO4)CC2)C1 (stereo not given) 98.9%
COc1ccccc1NC(=O)c1ccc(N)cc1 98.7%

Experiment: TOR pathway CIT2 reporter hit retest – S. cerevisiae, GFP fusion, cherry picks, mother/daughter gates, confirmation (AID 2274)
Details: S. cerevisiae CIT2-GFP strain, flow cytometry, 3 h; at 10 µM; stronger effect = higher value

GFP response, % of DMSO, active:
O=C1c2cccc3c([N+](=O)[O-])ccc(c23)C(=O)N1CCc1ccccn1 158%
N/C(Cc1ccc(Cl)cc1Cl)=N\OC(=O)c1ccccc1 181%

GFP response, % of DMSO, inactive:
CSc1nc2ccc(S(=O)(=O)N3CCCC3)cc2s1 78.2%
COc1ccc(N=Cc2nc(-c3ccccc3)oc2OC(=O)c2ccccc2)cc1 93.4%
CS(=O)(=O)Nc1ccc(C2=NN(S(C)(=O)=O)C(c3ccccc3)C2)cc1 (stereo not given) 114%
Nc1cccc(C(=O)Nc2ccccc2Cl)c1 103%
CCN(CC)c1ccc(/C=C/c2cccc[n+]2C)c(OC)c1 112%
O=C(N/N=C/c1cccc(Oc2ccccc2)c1)c1ccncc1 95.8%
CCC(=O)N/C(N)=N/c1nc2ccccc2o1 98.3%
Cc1cccc2nc(-c3cccnc3)c(NCCC(C)C)n12 96.5%
CCOc1ccc(C(Nc2cccnc2)c2cc(Cl)c3cccnc3c2O)cc1 (stereo not given) 101%
Nc1cccnc1S(=O)(=O)c1ccccc1 99.1%
O=C1ON=C(c2ccccc2)/C1=C/c1ccco1 83.5%
COc1cc(NC(=O)c2c(OC)cccc2OC)ccc1NC(=O)c1cc2ccccc2o1 96.4%
Cc1cc(NC(=O)c2cc3ccccc3o2)ccc1NC(=O)c1ccccc1 101%
Clc1cccc(Cn2ncc3ccccc32)c1 95.5%
Cc1ccccc1NC(=O)CC1SC(=O)N(c2ccccc2)C1=O (stereo not given) 104%
CCOC(=O)c1sc(NC(=O)CN2C(=O)c3cccc4cccc(c34)C2=O)nc1C 98.3%
COc1ccc(C(=O)Nc2cccc(C)c2)cc1 111%
COc1ccc(C2CC(c3cccs3)=NN2S(=O)(=O)c2ccc(C)cc2)cc1 (stereo not given) 106%
O=C1c2ccsc2SCCN1Cc1ccccc1 92.6%
CCCOc1ccc(C(=O)NNC(=S)NC(=O)c2ccco2)cc1 134%
CCc1c2ccccc2nn1-c1ccccc1C(=O)C(C)=O 98.6%
Cc1c(Br)cc(C(=O)O)c(C)c1C 97.3%
CSC1=NS(=O)(=O)c2c(C)nn(C)c2S1 84.7%
O=S(=O)(c1ccc(Cl)cc1)c1ccccn1 103%
COc1cccc(C(=O)/C=C/c2ccc(SC)cc2)c1 99.7%
Cc1ccc(N2C(=O)CC(Sc3ncn[nH]3)C2=O)cc1C (stereo not given) 104%
O=C(NCc1ccccn1)c1cc(-c2ccc(Cl)cc2)oc1C(F)(F)F 102%
O=C(CSc1cccc[n+]1[O-])c1cc2ccccc2o1 107%
S=c1[nH]nc(NCCCN2CCOCC2)s1 102%
Cc1cccc(N=c2c([N+](=O)[O-])nn(-c3ccc(Cl)cc3)n2O)c1 107%
COc1ccc(CCN2C(=O)c3cccc4cccc(c34)C2=O)cc1OC 100%
COc1ccc(C(=O)NC(=S)Nc2ccc(CN3CCOCC3)cc2)cc1 98.8%
CCOc1ccccc1N1CCN(C(=O)c2ccccc2)CC1 101%
CCOC(=O)C(=Cc1ccc(F)cc1)C(=O)OCC 93.9%
O=C(O)c1ccn2c(C(=O)c3ccccc3)c(-c3ccccc3)cc2c1 96.9%
CCc1nnc(N2C(=O)c3cccc4cccc(c34)C2=O)s1 100%
CC1CCCN(CCCNC(=O)C2CCN(S(=O)(=O)N3CCC4(CC3)OCCO4)CC2)C1 (stereo not given) 105%
COc1ccccc1NC(=O)c1ccc(N)cc1 102%
